Assay results from PubChem BioAssay (NCI).
This is part of a sample that, as a whole, favours compounds with a hit. Of some 83,000 tested, about 20% had one in any assay.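 Negative percent growth values reflect cell death: -40 means 40% of the cells present at the start died, and -100 means all died.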 The source made the active and inactive calls. The calls were made as follows: active = growth percent below 10; inactive = the rest.

System: MDA-MB-468 breast
Test: NCI-60 one-dose screen, 48 h (100 = growth as untreated, 0 = no growth, -100 = all killed)
Settings: 10 µM unless noted

| Compound | growth |
| --- | --- |
| CCCCCCCCCC[N+](C)(C)N | 55.1% (inactive) |
| C[n+]1c2ccccc2nc2ccc(NCCO)cc21 | 94% (inactive) |
| Cc1[nH]c(C(=O)Nc2ccccc2OCc2cccc(C(=O)NC3CCNC3)c2)c(Cl)c1Cl (stereo unspecified) | 22% (inactive) |
| COc1ccc(Cl)cc1-n1nnc(-c2nc3ccccc3[nH]2)c1N | 63.2% (inactive) |
| N#Cc1nn(-c2ccccn2)c(N)c1C#N | 116% (inactive) |
| CN1CCC(CNc2cc(C3(C(=O)Nc4cc(C(=O)Nc5ccc(Cl)c(C(F)(F)F)c5)ccc4F)CC3)ncn2)CC1 | -7.58% (active) |
